# Assay outcomes (PubChem BioAssay)
# This is a sample that favours compounds with a hit; in the whole collection about 10% have one here.
# HP1b binding inh = HTS for Inhibitors of HP1-beta Chromodomain Interactions with Methylated Histone Tails | Chromobox protein homolog 1 (Homo sapiens), P83916 | AlphaScreen HP1-beta / biotin-H3K9me3 peptide binding | Potency, µM (series often up to 114 µM), without a hit: at the highest dose activity change, negative = inhibition, most hits filed as inhibitors | hit rate 0.56% among 390,000 | AID 540317, 2011; also: potency is read from the fitted curve at half-maximal effect; nearly all actives have a fitted effect of over 70% in size
#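 AlphaScreen: HP1-beta (50 nM) preformed 30 min with biotin-H3(1-18)K9me3 peptide (50 nM) in PBS pH 7.4, 0.01% Tween-20. Compound added for 30 min at RT, then streptavidin donor/nickel chelate acceptor beads (10 ug/mL) for 30 min.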
# Six1-Eya2 blk = qHTS Assay for Inhibitors of the Six1/Eya2 Interaction; activity change, % (test concentration not listed); hit rate 0.56% among 360,000; AlphaScreen GST-Six1/His-Eya2 binding, biochemical; active compounds read low; in the data active = activity change below about -65%; inconclusive = mostly about -30% to -63%; also: % is scaled to controls: 0 for no effect and ±100 for the full control effect
#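 Six1/Eya2 binding was read as AlphaScreen signal after compounds were pinned into GST-Six1 plus His-tagged Eya2 (5X stock 250/500 nM) in pH 8.0 Tris/NaCl/TCEP buffer, beads added, then incubated 1 h, 37 C, dark.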
# BAZ2B block = qHTS Assay for Inhibitors of BAZ2B; AlphaScreen BAZ2B-H3K14Ac peptide displacement; Bromodomain adjacent to zinc finger domain protein 2B (Homo sapiens), Q9UIF8; Potency, µM (doses to about 114 µM), for the others: at the highest dose activity change, negative = inhibition, actives largely listed as inhibitors; hit rate 4.4% among 360,000; also: potency is read from the fitted curve at half-maximal effect; % is scaled to controls: 0 for no effect and ±100 for the full control effect; nearly all actives have a fitted effect of over 60% in size
#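 In this displacement format the biotinylated H3(5-23) peptide acetylated at Lys14 serves as ligand at 50 nM, with BAZ2B at 50 nM in PBS pH 7.4 containing 0.01% Tween-20. Donor and acceptor beads are 10 ug/mL final.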
# G9a block = qHTS Assay for Inhibitors of Histone Lysine Methyltransferase G9a | Histone-lysine N-methyltransferase EHMT2 (Homo sapiens), Q96KQ7 | G9a H3K9 monomethylation, AlphaScreen, 2 h | Potency, µM (doses to about 102 µM), for inactives: top-dose activity, negative = inhibition, most hits filed as inhibitors | hit rate 8.8% among 350,000 | AID 504332, 2011; also: potency is read from the fitted curve at half-maximal effect; % is scaled to controls: 0 for no effect and ±100 for the full control effect; nearly all actives have a fitted effect of over 75% in size
#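 G9a (20 nM) preincubated 15 min RT with compounds, then 500 nM biotinylated H3K9 peptide and 20 uM SAM added; 2 h RT reaction. Monomethyl-H3K9 product detected by AlphaScreen with anti-H3K9me1 antibody, streptavidin donor and anti-rabbit IgG acceptor beads.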
# CtBP-E1A inh = qHTS Assay for Inhibitors of the CtBP/E1A Interaction. activity change, % (test concentration not listed). AlphaScreen GST-E1A/His-CtBP binding, 1536-well; active compounds read low. hit rate 0.49% among 340,000. AID 651724, 2012. CtBP / adenovirus E1A interaction (AlphaScreen); in the data active = activity change below about -65%; inconclusive = mostly about -30% to -63%; also: % is scaled to controls: 0 for no effect and ±100 for the full control effect
#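 GST-E1A and His-tagged CtBP (125 nM each as 5X stock) were preincubated with pin-transferred compound for 2 h at 37 °C in the dark, then glutathione donor and nickel acceptor beads were added for 1 h before AlphaScreen reading.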
# JMJD2A Tudor = qHTS Assay for Inhibitors of JMJD2A-Tudor Domain; Lysine-specific demethylase 4A (Homo sapiens), O75164; AlphaScreen JMJD2A-Tudor / H3K4me3 peptide binding; Potency, µM (series often up to 114 µM), for the others: at the highest dose activity change, negative = inhibition, most hits filed as inhibitors; hit rate 4.4% among 390,000; AID 504339, 2011; also: potency is read from the fitted curve at half-maximal effect; % is scaled to controls: 0 for no effect and ±100 for the full control effect; nearly all actives have a fitted effect of over 50% in size
# * hit, by the source's call; u = inconclusive; x = not tested or not shown; [ ] = remark or other dose. Unless noted, calls follow the shape of the dose curve; as a rule, active = well fitted inhibition curve with a large enough effect; inconclusive = small, poorly fitted or top-dose-only effect; inactive = no such curve, though single readings can be large or run the other way.
SMILES,HP1b binding inh,Six1-Eya2 blk,BAZ2B block,G9a block,CtBP-E1A inh,JMJD2A Tudor
Clc1ccc(CN2CCN(c3ncccn3)CC2)cc1,11.7%,-2.5,u,x,-1.0,12.6µM*
Cc1ccc2c(c1)C1C=CCC1C(C(=O)NCCCN1CCOCC1)N2 (centres undefined),8.0%,0.3,x,x,-8.5,u
COc1ccc(Oc2nc(-c3ccncc3)nc3ccccc23)cc1,18.1%,1.5,2.4%,-5.6%,2.0,-11.5%
COc1cccc(C2c3[nH]c4ccccc4c3CCN2CCCn2cccn2)c1 (centres undefined),10.3%,-14.8,u,u,-12.0,-23.7%
COc1ccc(C2C(C(=O)Nc3cccnc3)=C(C)Nc3nc(-c4ccc(OC)c(OC)c4)nn32)cc1 (centres undefined),40.6%,x,-4.6%,5.9%[59 µM],x,-22.8%
COc1cccc(C2=NS(=O)(=O)N(C)C(C(=O)Nc3cccc(O)c3)=C2)c1,7.4%,x,-37.3%,14.1µM*,x,-35.8%
COc1ccccc1CNC(=O)Nc1nnc([C@H]2C[C@H](O)[C@@H](CO)O2)s1,x,5.8,x,x,5.4,x
CCOc1ccc(CCNC(=O)c2cc(Nc3ccc(C)cc3C)nc3ccccc23)cc1OCC,47.5%,x,x,31.3%[59 µM],x,-29.7%
Cc1cc(C(=O)N2CCc3c([nH]c4ccccc34)C2c2cccc(Cl)c2)nn1C (centres undefined),1.6%,-16.5,u,39.8µM*,0.3,u
COCCCNC(=O)C[C@@H]1C[C@@]2(C(=O)OC)CCCCC=C2N(CCc2ccc(OC)c(OC)c2)C1=O,x,11.3,x,x,0.0,x
O=C(c1nnsc1S(=O)c1ccc(Cl)cc1)N1CCOCC1 (centres undefined),u,-3.5,-1.5%,31.6µM*,-5.5,7.08µM*
CCC(CO)Oc1cc(NCc2ccc(F)cc2)c2ncn(C(C)C)c2c1 (centres undefined),u,-6.7,x,x,-3.6,56.2µM*
Cc1cc(C)nc(SCc2nnc(SCC(=O)Nc3nc(-c4ccccc4)cs3)n2C)n1,-28.2%,-26.8,8.6%,-0.1%[59 µM],2.0,-6.9%[11.4 µM]
O=C(CC(=O)c1ccccn1)c1ccccc1,36.1%,u,x,x,u,25.1µM*
Nc1ccc(C(=O)N/N=C/c2cn(Cc3ccccc3F)c3ccccc23)cc1,8.6%,-9.2,35.5µM*,x,-9.6,89.1µM*
CC(=O)[C@@H]1[C@@H]2C(=O)N(Cc3ccccc3)C(=O)[C@@H]2C2c3ccccc3C=CN21 (some centres undefined),-2.3%,4.9,-29.5%,2.82µM*,-0.9,u
CCOC(=O)c1sc(NC(=O)CSc2nnc(-c3ccco3)n2CC)c(C(=O)OCC)c1C,-8.8%,-11.1,u,17.8µM*,11.9,-33.7%
CCOc1cc(-c2nc(C)c(C(C)=O)n2O)ccc1OCC(=O)Nc1cccc(C)c1,7.5%,-6.3,-16.3%,50.1µM*,-5.5,-27.8%
O=C(NCC1CCCO1)c1ccccc1S(=O)(=O)c1ccc([N+](=O)[O-])cc1 (centres undefined),20.3%,-1.1,-5.4%,u,7.3,0.7%
Cc1ccc(N2C(=O)[C@@H]3[C@H](C2=O)C2c4ccccc4C=CN2[C@@H]3C(=O)c2ccco2)cc1 (some centres undefined),u,7.8,u,3.16µM*,-2.4,u
CCN1/C(=C\C=C2\C(=O)N(C)C(=S)N2C)Sc2ccccc21,u,-14.9,x,u,x,-29.3%[11.4 µM]
CCc1ccc(CCC(=O)Nc2nnc(C)s2)o1,20.2%,-5.7,-11.3%,-24.6%[12.7 µM],-15.1,-18.4%
Cc1cc(=O)n2[nH]c(C(=O)O)nc2n1,-26.9%,12.0,u,u,2.6,8.91µM*
CC(C)(C)C(=O)Nc1ccc(/C=C/C(=O)c2ccco2)cc1,10.4%,6.1,-8.6%,17.3%[0.501 µM],2.4,-14.0%
S=c1[nH]nc(COc2ccc3ccccc3c2)o1,-14.5%,6.1,-34.2%,0.891µM*,0.7,-23.5%
SMILES,HP1b binding inh,Six1-Eya2 blk,BAZ2B block,G9a block,CtBP-E1A inh,JMJD2A Tudor
O=C(O)c1ccc(-c2ccc(/C=c3/sc4nc5ccccc5n4c3=O)o2)cc1Cl,17.8µM*,u,39.8µM*,5.01µM*,-28.1,20µM*
COc1ccc(C2CC(c3ccc4ccccc4c3)=NN2C(=O)CNC2CCCCC2)cc1 (centres undefined),u,-9.1,56.2µM*,10µM*,x,22.4µM*
COc1cccc(NC(=O)C2CCN(S(=O)(=O)c3cccc4nonc34)CC2)c1,7.0%,x,-1.2%,-2.5%[59 µM],x,3.1%
COc1ccc(C(N)CCc2ccc(C)o2)cc1 (centres undefined),-12.0%,-15.8,u,79.4µM*,2.0,u
Oc1c(C=Nc2cccc3cccnc23)sc2ccccc12,x,x,-33.6%,u,x,x
COc1ccc(-c2noc(-c3ccc(NCC4CCCO4)c([N+](=O)[O-])c3)n2)cc1OC (centres undefined),11.0%,x,2.9%,-6.3%[59 µM],x,-12.6%
O=C(c1cccc(NS(=O)(=O)c2ccc(F)c(F)c2)c1)N1CCN(C(c2ccccc2)c2ccccc2)CC1,14.8%,-15.8,-5.0%,50.1µM*,0.0,-34.4%[57.1 µM]
Cc1cccc(NC(=O)/C(=C\c2ccco2)NC(=O)c2cccs2)c1,u,-5.8,3.1%[57.1 µM],31.6µM*,1.3,89.1µM*
O=C1CCCCCN1Cc1nnc(SCc2nc3ccccc3s2)n1-c1ccccn1,38.3%,4.7,-21.8%,50.1µM*,-0.6,-22.2%
COc1ccc(NC(=O)c2ccc(NC(=O)CN3CCN(c4ccccc4)CC3)cc2)cc1,55.3%,-0.4,x,x,0.1,-9.8%
CC(c1ccccc1)n1c(S(=O)(=O)O)nc2ccccc21 (centres undefined),37.3%,10.4,1.7%,-7.1%,x,-28.3%
COc1ccc(OC)c(NC(=O)CSc2nncc3ccc(OC)c(OC)c23)c1,9.3%,-5.4,79.4µM*,x,-20.5,-33.1%
CCN(CC)C(=O)c1sc(NC(=O)c2ccncc2)c(C(=O)OC)c1C,-7.8%,-3.0,10.0%,u,4.9,-7.1%
COc1ccc(N2CC(C(=O)Nc3ccccc3N3CCCC3)CC2=O)c(OC)c1 (centres undefined),15.4%,-3.4,2.8%,50.1µM*,-0.8,-19.6%
CCOC(=O)Cn1c(S(=O)(=O)Cc2ccc(Cl)cc2)nc(-c2ccccc2)c1-c1ccccc1,3.4%,-2.9,8.5%,x,-5.4,-25.4%
c1ccc(-c2nnc(-c3ccccn3)nn2)nc1,37.5%,-78.8*,x,x,-91.3*,-23.5%[11.4 µM]
Fc1ccc(COc2ccc(Br)cc2CNCC2CCCO2)cc1 (centres undefined),44.0%,1.5,-7.2%,50.1µM*,8.4,-6.3%
COc1ccccc1Nc1ccc(C(=O)NCc2cccs2)cn1,37.3%,-14.8,-3.5%,-6.0%,-6.3,-17.1%
